This note sets out measurements from PubChem BioAssay (Tox21).

Each structure is given as a SMILES string. Several values for one entry are separate records, joined by “and”; a condition that tells them apart may be missing. Equal entries are not always repeated. Records with an inconclusive call do not appear. Some structures have more than one record in an assay (separate samples or runs), and their calls can disagree. Activity calls are given as the source filed them. Unless noted, calls follow the shape of the full dose curve.

Assay [1] can be described thus: Nuclear factor erythroid 2-related factor 2/antioxidant responsive element (Nrf2/ARE) small molecule agonists: qHTS cell viability counter screen in human keratinocytes (AID 1919968; active = well fitted curve in the direction sought with a large enough effect in the repeat runs; an effect the other way counts as inactive or inconclusive; also: nearly all actives have a fitted effect of over 55% in size; also: potency is read from the fitted curve at half-maximal effect). An outline of the steps:
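In human HaCaT keratinocytes stably expressing an ARE-driven luciferase, compound exposure lasted 23 h at 37 C under 5% CO2. Viable cells are quantified with a protease-based fluorogenic reagent (CellTiter-Fluor) read 1 h after addition.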

The target of assay [2] is KiSS-1 receptor (Homo sapiens) (UniProt Q969F8). Briefly: Human kisspeptin (KISS1R) small molecule agonists, calcium flux assay in KISS1R-HEK293 cells (AID 1920064; active = well fitted curve in the direction sought with a large enough effect in the repeat runs; an effect the other way counts as inactive or inconclusive). The method, boiled down:
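Concentration-response testing used 15 concentrations in triplicate on human KISS1R-expressing HEK293 cells. Calcium-dependent fluorescence (Ex/Em 480/540) was followed kinetically for 3 min after compound transfer.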

A short description of assay [3]: G protein-coupled receptor (GPCR) small molecule agonists, calcium flux assay: HEK293 wild type cell line counter screen (AID 1920065). Also: potency is read from the fitted curve at half-maximal effect. The method, boiled down:
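Fluorescence intensity signals activation. After overnight (18 h) culture and a 1 h calcium dye load at 37 C, compounds are added by pin tool and the plate read at 480/540 nm for 3 min in 1 s steps.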

The nature of assay [4]: p53 small molecule agonists, cell-based qHTS assay with human liver microsomes (AID 1963577).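 Also: p53 response element beta-lactamase reporter cells with liver microsomes plus NADPH.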 An outline of the steps:
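HLM-supplemented p53RE-bla reporter assay: 16 h compound exposure at 37 C, microsomes and NADPH each 0.5 mg/mL final, read by fluorescence intensity.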

A short description of assay [5]: p53 small molecule agonists, cell-based qHTS assay with rat liver microsomes (AID 1963578). The method, boiled down: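 Quantitative HTS of the Tox21 10K library: p53RE-bla cells, rat liver microsomes plus NADPH at 0.5 mg/mL final each, 16 h at 37 C, beta-lactamase fluorescence detection.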
A short description of assay [6]: p53 small molecule agonists, cell-based qHTS assay with human liver microsomes: qHTS cell viability counter screen (AID 1963579). Also: nearly all actives have a fitted effect of over 45% in size. Also: potency is read from the fitted curve at half-maximal effect. An outline of the steps: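 Viability of p53RE-bla cells is measured as CellTiter-Glo luminescence following a 16 h, 37 C incubation with compound, liver microsomes from human donors and NADPH.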
Assay [7] in a line: p53 small molecule agonists, cell-based qHTS assay with rat liver microsomes: qHTS cell viability counter screen (AID 1963580). Also: nearly all actives have a fitted effect of over 45% in size. Also: potency is read from the fitted curve at half-maximal effect. An outline of the steps:
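Luminescent ATP readout (CellTiter-Glo, 30 min at room temperature) reports viability of p53RE-bla HCT-116 cells after 16 h at 37 C with test compounds under metabolic activation by rat liver microsomes and NADPH at 0.5 mg/mL final each.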

Assay [8] in a line: p53 small molecule agonists, cell-based qHTS assay: qHTS cell viability counter screen (AID 1963581). Also: nearly all actives have a fitted effect of over 45% in size. The method, boiled down: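 Luminescence from CellTiter-Glo, reflecting ATP content, serves as the cytotoxicity measure; it is taken after the 2 h reporter substrate step in HCT-116 p53RE-bla cells dosed for 16 h at 37 C.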
Assay [9] can be described thus: p53 small molecule agonists, cell-based qHTS assay (AID 1963582; active = well fitted activation curve with a large enough effect in the signal ratio in the repeat runs, not every such curve was filed as active; the % refers to the signal ratio). An outline of the steps: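 After plating, p53RE-bla cells sat 5 h in the incubator; compounds or DMSO vehicle were pinned in; a 16 h incubation at 37 C followed; FRET substrate was added and, 2 h later at RT, fluorescence was measured.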
In assay [10] the target is 5-hydroxytryptamine receptor 2A (Homo sapiens) (UniProt P28223). Put plainly: 5-hydroxytryptamine receptor 2A (HTR2A) small molecule antagonists, cell-based qHTS assay (AID 1963586). Also: nearly all actives have a fitted effect of over 45% in size. The method, boiled down: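 CHO cells stably expressing human HTR2A were plated for 18 h at 37 C, then loaded with calcium dye for 1 h. Compounds were preincubated 5 min at room temperature before DOI (4 nM solution) was added. Kinetic fluorescence was read for 3 min.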
Sequence of 5-hydroxytryptamine receptor 2A (Homo sapiens) (P28223 whole entry, looked up): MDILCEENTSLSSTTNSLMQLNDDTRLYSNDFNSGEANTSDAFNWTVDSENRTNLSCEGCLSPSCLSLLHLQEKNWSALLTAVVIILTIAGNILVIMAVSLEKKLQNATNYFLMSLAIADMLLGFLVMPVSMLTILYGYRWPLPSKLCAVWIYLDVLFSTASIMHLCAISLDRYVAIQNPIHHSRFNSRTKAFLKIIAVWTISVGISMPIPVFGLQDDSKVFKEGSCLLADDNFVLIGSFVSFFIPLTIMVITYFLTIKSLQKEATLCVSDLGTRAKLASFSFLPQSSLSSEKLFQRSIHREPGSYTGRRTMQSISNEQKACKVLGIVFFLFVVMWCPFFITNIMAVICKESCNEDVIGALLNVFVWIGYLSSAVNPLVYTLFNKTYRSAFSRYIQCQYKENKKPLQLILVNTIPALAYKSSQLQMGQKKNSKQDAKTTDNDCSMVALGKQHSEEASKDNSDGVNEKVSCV

For assay [11] the target is unchanged. Briefly: 5-hydroxytryptamine receptor 2A (HTR2A) small molecule agonists, cell-based qHTS assay (AID 1963587). Also: nearly all actives have a fitted effect of over 30% in size. Also: potency is read from the fitted curve at half-maximal effect. The method, boiled down:
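HTR2A-CHO cells, plated 18 h at 37 C/5% CO2, dye-loaded 1 h at 37 C; compounds in DMSO added by pin tool (agonist mode). Intracellular calcium flux read as kinetic fluorescence on FDSS over 2 min at 1 s intervals.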

Assay [12] has as its target Muscarinic acetylcholine receptor M1 (Homo sapiens) (UniProt P11229). Briefly: Cholinergic receptor muscarinic 1 (CHRM1) small molecule antagonists, cell-based qHTS assay (AID 1963588). Also: nearly all actives have a fitted effect of over 40% in size. Also: potency is read from the fitted curve at half-maximal effect. An outline of the steps: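 Compounds were tested at 15 concentrations in three independent runs. Dye-loaded CHRM1-CHO cells were exposed 5 min at room temperature before stimulation by acetylcholine added at 50nM. Intracellular calcium was read kinetically on FDSS for 3 min.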

Assay [13] has the same target. Put plainly: Cholinergic receptor muscarinic 1 (CHRM1) small molecule agonists, cell-based qHTS assay (AID 1963589). Also: nearly all actives have a fitted effect of over 35% in size. The method, boiled down: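 Fluorescent calcium dye reports M1 activation in stably transfected CHO cells. Compounds, 15 concentrations, added after 1 h dye loading at 37 C; kinetic reading at 1 sec intervals.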
The nature of assay [14]: cAMP Responsive Elements (CRE) small molecule agonists, cell-based qHTS assay (AID 1963590). The method, boiled down:
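Compound exposure lasted 3 h at 37 C/5% CO2 in CRE-bla HEK 293T cells grown in assay medium with 10% dialyzed FBS and 25 mM HEPES. Reporter signal came from LiveBLAzer B/G FRET substrate, 2 h, room temperature.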

Assay [15] in a line: cAMP Responsive Elements (CRE) small molecule antagonists, cell-based qHTS assay (AID 1963591; active = well fitted inhibition curve with a large enough effect in the signal ratio in the repeat runs, not every such curve was filed as active; the % refers to the signal ratio). The method, boiled down:
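Stimulation used NKH477 at a final 0.25 uM for 3 h in compound-treated CRE-bla HEK293T cells, seeded 18 h beforehand. Reporter activity was measured with LiveBLAzer B/G FRET substrate after 2 h at room temperature.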

The target in assay [16] is Beta-2 adrenergic receptor (Homo sapiens) (UniProt P07550). Put plainly: Adrenergic beta2 receptor (ADRB2) small molecule antagonists, cell-based qHTS assay (AID 1963592). Also: series mostly up to about 92 µM; nearly all actives have a fitted effect of over 50% in size. An outline of the steps:
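Assay format: CHO-ADRB2 cells, 18-20hr seeding at 37C/5% CO2, then compound plus 1nM isoproterenol agonist mix for 0.5hr RT. Homogeneous time-resolved fluorescence cAMP detection after 1hr, expressed as 665/615 nm ratio.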

Assay [17] shares this target. Put plainly: Adrenergic beta2 receptor (ADRB2) small molecule agonists, cell-based qHTS assay (AID 1963593).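 Also: CHO cells stably overexpressing human ADRB2.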 An outline of the steps:
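CHO cells stably over-expressing ADRB2 were plated overnight at 37C, then dosed with compounds plus a stimulation mix containing 100uM IBMX and 25uM Ro-20-1724 for 0.5hr at room temperature. cAMP was measured by HTRF competition, 1hr.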

Assay [18] concerns the target D(2) dopamine receptor (Homo sapiens) (UniProt P14416). Put plainly: Dopamine D2 receptor (DRD2) small molecule antagonists, cell-based qHTS assay (AID 1963595; active = well fitted inhibition curve with a large enough effect in the signal ratio in the repeat runs, with a control signal flat; the % refers to the signal ratio; also: potency is read from the fitted curve at half-maximal effect). An outline of the steps: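 DRD2-HEK293; 0.1 mM Ro20-1724; cpd 10 min RT; NKH477 200 nM + quinpirole 12 nM, 30 min RT; HTRF cAMP (cAMP-d2/anti-cAMP cryptate), 665/620 nm ratio after 1 h.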
For assay [19] the target is unchanged. Put plainly: Dopamine D2 receptor (DRD2) small molecule agonists, cell-based qHTS assay (AID 1963594). Also: nearly all actives have a fitted effect of over 35% in size. The method, boiled down:
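HEK293 cells stably expressing DRD2 were cultured 24 h at 37 C, then given Ro20-1724 (0.1 mM final) and compounds for 10 min at room temperature. NKH477 (200nM) was then added for 30 min. cAMP was read by HTRF.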

Assay [20] in a line: Nuclear factor erythroid 2-related factor 2/antioxidant responsive element (Nrf2/ARE) small molecule agonists: luciferase reporter gene qHTS assay in human keratinocytes (AID 1919969). Also: nearly all actives have a fitted effect of over 35% in size.
% is scaled to controls: 0 for no effect and ±100 for the full control effect.

Sequence of KiSS-1 receptor (Homo sapiens) (Q969F8 whole entry, looked up): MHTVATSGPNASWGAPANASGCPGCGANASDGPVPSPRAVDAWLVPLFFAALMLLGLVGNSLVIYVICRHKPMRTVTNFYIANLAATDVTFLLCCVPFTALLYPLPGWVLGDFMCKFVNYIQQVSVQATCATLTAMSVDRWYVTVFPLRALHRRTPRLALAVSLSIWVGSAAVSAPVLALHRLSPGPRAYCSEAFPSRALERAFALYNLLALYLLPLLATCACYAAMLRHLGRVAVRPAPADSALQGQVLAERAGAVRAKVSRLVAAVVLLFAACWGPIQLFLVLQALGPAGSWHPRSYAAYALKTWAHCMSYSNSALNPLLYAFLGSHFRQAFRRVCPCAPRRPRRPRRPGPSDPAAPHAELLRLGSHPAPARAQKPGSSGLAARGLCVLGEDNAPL
Sequence of Beta-2 adrenergic receptor (Homo sapiens) (P07550 whole entry, looked up): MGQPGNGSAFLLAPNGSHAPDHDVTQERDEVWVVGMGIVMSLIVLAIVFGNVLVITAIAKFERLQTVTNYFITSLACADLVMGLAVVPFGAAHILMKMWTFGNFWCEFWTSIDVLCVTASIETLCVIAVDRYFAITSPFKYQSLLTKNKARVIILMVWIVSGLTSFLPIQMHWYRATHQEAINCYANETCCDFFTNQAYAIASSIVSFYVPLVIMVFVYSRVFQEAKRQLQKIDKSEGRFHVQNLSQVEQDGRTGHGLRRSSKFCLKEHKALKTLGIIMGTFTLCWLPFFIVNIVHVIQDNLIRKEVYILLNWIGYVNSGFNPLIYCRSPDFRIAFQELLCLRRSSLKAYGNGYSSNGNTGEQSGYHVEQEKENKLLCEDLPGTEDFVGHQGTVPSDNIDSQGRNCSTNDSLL
Sequence of Muscarinic acetylcholine receptor M1 (Homo sapiens) (P11229 whole entry, looked up): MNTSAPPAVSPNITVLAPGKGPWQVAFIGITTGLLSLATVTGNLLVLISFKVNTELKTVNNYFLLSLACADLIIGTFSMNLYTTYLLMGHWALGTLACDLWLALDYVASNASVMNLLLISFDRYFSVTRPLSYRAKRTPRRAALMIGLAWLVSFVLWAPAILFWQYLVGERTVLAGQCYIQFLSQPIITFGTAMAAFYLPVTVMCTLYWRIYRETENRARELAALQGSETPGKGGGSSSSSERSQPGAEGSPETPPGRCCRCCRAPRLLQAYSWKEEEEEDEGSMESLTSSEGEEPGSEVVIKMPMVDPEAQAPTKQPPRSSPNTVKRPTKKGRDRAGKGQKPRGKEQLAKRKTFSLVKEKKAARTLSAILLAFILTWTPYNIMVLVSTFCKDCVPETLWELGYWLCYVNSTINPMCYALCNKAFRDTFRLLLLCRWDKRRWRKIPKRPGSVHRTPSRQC
Sequence of D(2) dopamine receptor (Homo sapiens) (P14416 whole entry, looked up): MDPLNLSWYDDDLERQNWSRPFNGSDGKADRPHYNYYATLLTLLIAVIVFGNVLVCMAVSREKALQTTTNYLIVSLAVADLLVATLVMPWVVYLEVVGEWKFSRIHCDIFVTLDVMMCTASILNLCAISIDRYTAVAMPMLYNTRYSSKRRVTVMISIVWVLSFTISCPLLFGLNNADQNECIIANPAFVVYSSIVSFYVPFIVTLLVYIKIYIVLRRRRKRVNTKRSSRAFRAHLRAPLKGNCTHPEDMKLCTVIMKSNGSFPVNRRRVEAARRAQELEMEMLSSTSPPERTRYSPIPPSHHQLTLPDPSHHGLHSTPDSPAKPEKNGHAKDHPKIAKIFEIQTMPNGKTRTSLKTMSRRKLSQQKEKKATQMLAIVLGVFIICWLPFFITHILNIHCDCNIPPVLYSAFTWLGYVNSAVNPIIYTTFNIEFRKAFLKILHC

On to `Clc1ccc(Cl)c(Cl)c1`, for which the Potency result in assay [1], in assay [2], in assay [3], in [4], in assay [5] and in [6] was “inactive” each time. The Potency entry in assay [7], in assay [8], in assay [9], in [10], in [11] and in assay [12] was “inactive” each time. The Potency result in assay [13], in [14], in [15], in assay [16], in [17] and in assay [18] was “inactive” in each case.
As to `CON(C)C(=O)Nc1ccc(Cl)cc1`, the Potency result in assay [1], in [2], in [3], in assay [4], in assay [5] and in assay [6] was “inactive” throughout. Also, the Potency entry in assay [7], in assay [8], in assay [9], in assay [11], in assay [12] and in assay [13] was “inactive” each time. The Potency result in assay [14], in assay [15], in [16], in [19] and in [18] was “inactive” throughout.
Regarding `O=Cc1ccccc1`, the Potency entry in assay [1], in assay [2], in assay [3], in assay [4], in assay [5] and in assay [6] was “inactive” throughout. Moreover, the Potency entry in [7], in assay [8], in assay [9], in [10], in assay [11] and in assay [13] was “inactive” in each case. Besides, the Potency entry in assay [14], in assay [15], in assay [16] and in assay [19] was “inactive” throughout.
In the case of `ClCOCCl`, the Potency entry in [1], in [2], in assay [3], in assay [4], in assay [5] and in assay [6] was “inactive” in each case. The Potency result in [7], in [8], in assay [9], in assay [10], in [11] and in assay [12] was “inactive” each time. The Potency entry in assay [13], in assay [14], in assay [15], in assay [19] and in assay [18] was “inactive” each time.
`CCCC[n+]1ccc(C)cc1`: the Potency entry in [1] was “inactive and 27.2 µM (active)”; in [3], “inactive and 39 µM (active)”; in assay [6], “inactive and 40.6 µM (active)”; in assay [7], “inactive and 20.3 µM (active)”; in assay [11], “inactive and 43.4 µM (active) and 39 µM (active)”; in assay [18] it was “inactive and 60.8 µM (active)”. For the same compound, the Potency result in [20], in [8], in assay [10], in [12], in assay [13] and in assay [14] was “inactive” in each case. For the same compound, the Potency entry in assay [15], in assay [16], in [17] and in [19] was “inactive” each time.
On to `Cc1cc(-c2cc(C)c(N)c(C)c2)cc(C)c1N`, for which the Potency result in assay [1], in assay [2], in assay [3], in assay [4], in assay [5] and in assay [6] was “inactive” each time. Besides, the Potency entry in assay [7], in assay [8], in assay [9], in [11], in assay [13] and in assay [14] was “inactive” throughout. Further, the Potency entry in assay [15], in assay [19] and in assay [18] was “inactive” in each case. The Potency in assay [12] is 2.11 µM (active) and inactive.
Regarding `CCC(=O)O[C@H]1CC[C@H]2[C@@H]3CCC4=CC(=O)CC[C@]4(C)[C@H]3CC[C@]12C`, the Potency result in assay [1], in assay [2], in assay [3], in [4], in [5] and in assay [6] was “inactive” each time. Besides, the Potency result in assay [7], in assay [8], in [9], in [11], in assay [13] and in assay [16] was “inactive” each time. The Potency entry in assay [17] and in assay [18] was “inactive” in each case. Besides, the Potency in assay [12] is 5.3 µM (active) and 4.6 µM (active).
For `CC(C)CON=O`, the Potency result in [1], in assay [2], in [3], in [4], in assay [5] and in assay [7] was “inactive” each time. For the same compound, the Potency result in [8], in assay [9], in assay [10], in [11], in assay [12] and in assay [13] was “inactive” in each case. For the same compound, the Potency entry in assay [14], in assay [15], in assay [16], in [17], in assay [19] and in [18] was “inactive” in each case. Besides, the activity change, negative = cytotoxicity in assay [6] is -1.64% [at 13.5 µM] (inactive).
